Bioassay records (PubChem BioAssay)
The sample as a whole holds a higher share of hits than the screen did.
Dicer processing = inhibitors of human Dicer processing of pre-microRNA; z-score at 25 µM; 47,000 tested, 6% active; Q9UPY3; cat-ELCCA pre-miR-21 Dicer processing, chemiluminescence; stronger effect = higher value; in the data active = z-score above about 3, passing the limit was not always enough;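 note: plate controls were vehicle for no effect and no enzyme for full effect; higher signal means more uncleaved substrate so more Dicer inhibition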
Target sequence (Q9UPY3 whole entry, looked up): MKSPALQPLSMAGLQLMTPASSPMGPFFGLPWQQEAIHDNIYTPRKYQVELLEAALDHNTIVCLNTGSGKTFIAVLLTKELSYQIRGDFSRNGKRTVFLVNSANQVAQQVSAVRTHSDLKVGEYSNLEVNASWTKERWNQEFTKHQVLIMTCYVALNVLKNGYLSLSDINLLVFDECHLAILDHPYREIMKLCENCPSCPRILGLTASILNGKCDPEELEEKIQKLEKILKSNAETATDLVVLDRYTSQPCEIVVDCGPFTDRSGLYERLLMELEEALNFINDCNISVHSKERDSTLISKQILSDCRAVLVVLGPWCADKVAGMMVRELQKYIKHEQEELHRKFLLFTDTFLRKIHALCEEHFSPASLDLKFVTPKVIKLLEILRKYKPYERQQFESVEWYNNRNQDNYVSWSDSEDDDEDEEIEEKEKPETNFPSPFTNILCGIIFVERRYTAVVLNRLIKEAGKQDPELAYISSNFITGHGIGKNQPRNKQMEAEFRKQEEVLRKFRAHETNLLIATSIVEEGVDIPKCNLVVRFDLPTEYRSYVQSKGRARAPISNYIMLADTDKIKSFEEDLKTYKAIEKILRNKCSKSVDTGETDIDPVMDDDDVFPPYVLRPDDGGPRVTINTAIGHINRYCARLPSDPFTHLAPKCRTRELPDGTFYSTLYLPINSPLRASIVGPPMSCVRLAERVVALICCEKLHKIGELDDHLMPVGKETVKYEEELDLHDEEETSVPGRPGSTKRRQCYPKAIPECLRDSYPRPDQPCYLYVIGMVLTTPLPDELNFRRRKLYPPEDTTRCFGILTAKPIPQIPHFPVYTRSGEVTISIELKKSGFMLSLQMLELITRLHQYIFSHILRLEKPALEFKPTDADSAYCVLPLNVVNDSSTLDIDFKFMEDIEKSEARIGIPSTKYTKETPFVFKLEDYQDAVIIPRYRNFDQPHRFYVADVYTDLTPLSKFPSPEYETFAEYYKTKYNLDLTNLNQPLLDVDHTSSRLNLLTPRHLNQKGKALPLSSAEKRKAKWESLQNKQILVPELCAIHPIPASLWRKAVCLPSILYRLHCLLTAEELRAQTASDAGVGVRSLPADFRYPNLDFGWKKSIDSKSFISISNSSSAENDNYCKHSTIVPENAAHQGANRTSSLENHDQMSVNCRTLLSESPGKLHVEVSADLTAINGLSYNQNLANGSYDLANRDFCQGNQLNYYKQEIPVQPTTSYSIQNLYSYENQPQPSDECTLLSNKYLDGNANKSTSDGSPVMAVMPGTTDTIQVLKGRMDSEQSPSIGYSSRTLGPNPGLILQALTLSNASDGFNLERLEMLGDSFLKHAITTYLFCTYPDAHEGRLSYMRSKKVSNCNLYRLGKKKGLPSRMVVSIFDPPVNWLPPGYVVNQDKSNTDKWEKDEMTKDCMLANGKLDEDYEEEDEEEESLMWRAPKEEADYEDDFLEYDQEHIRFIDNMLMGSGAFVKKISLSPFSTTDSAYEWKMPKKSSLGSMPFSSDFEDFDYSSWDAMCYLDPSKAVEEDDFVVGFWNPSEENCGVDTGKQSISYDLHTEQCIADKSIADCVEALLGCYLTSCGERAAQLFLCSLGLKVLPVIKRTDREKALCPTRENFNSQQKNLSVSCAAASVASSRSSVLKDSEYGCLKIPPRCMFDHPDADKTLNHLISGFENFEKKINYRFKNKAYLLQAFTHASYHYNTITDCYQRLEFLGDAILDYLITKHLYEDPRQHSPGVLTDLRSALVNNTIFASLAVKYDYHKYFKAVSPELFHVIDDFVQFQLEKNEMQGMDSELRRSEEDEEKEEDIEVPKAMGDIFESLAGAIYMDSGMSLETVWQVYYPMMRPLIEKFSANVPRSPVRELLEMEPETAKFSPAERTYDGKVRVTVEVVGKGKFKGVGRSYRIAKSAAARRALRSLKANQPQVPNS
The depositor's hits bear a star.

SMILES	Dicer processing
Cc1nn(-c2ccc([N+](=O)[O-])cc2)c(N)c1C(N)=S	-1.47
O=C1CC(N2CCN(c3ccc(O)cc3)CC2)C(=O)N1c1ccccc1 (stereo not drawn)	-1.45
COc1ccc(-c2nnc(SCc3ccccc3Cl)o2)c(OC)c1	-0.1
Cc1nc(-c2nnc(SCc3nc(-c4ccc(C5SCCS5)cc4)no3)n2C)cs1	-1.01
CCOc1ccc(-c2nn3c(COc4ccccc4)nnc3s2)cc1	1.99
O=C1C=C(NCc2ccncc2)CC(c2ccccc2)C1 (stereo not drawn)	1.75
Cc1nn(-c2ccccc2)c(C)c1-c1nc(-c2ccccc2)no1	0.28
COc1ccc(CNC2=CC(=O)OC23CCCCC3)cc1	2.13
COC(=O)c1c(C)oc2ccc(OCC(=O)O)cc12	-0.3
O=C1Nc2ccccc2C1=Nc1ccc(Cc2ccc(N=C3C(=O)Nc4ccccc43)cc2)cc1	3.94*
COC(=O)C1=C(C)N(c2cc(C)cc(C)c2)C(=O)C1	3.61*
Cc1ccc(F)cc1S(=O)(=O)Nc1ccc2c(c1)OCC1CCCN21 (stereo not drawn)	6.51*
Cc1nc(-c2ccc(S(=O)(=O)Nc3ccc(Br)c(C(F)(F)F)c3)s2)cs1	2.3
NNC(=O)COc1ccc(SC(F)(F)F)cc1	-0.39
O=C(CCSc1nc(-c2ccco2)cc(C(F)(F)F)n1)Nc1ccccc1F	0.98
CCc1ccc(C2C(C(=O)OCC3CCCO3)=C(C)NC3=C2C(=O)CC(C)(C)C3)cc1 (stereo not drawn)	7.04*
CCCN1CSC(=S)N(CCC)C1	0.26
CCCCCCCn1c(CCCO)nc2ccccc21	1.77
Cc1cc(NC(=O)CCCC(=O)O)no1	0.56
Cc1ccc(C)c(NC(=S)Nc2c(Cl)cccc2Cl)c1	2.51
CC1=C(C(=O)OC2CCCCC2)C(c2cccc(O)c2)C2=C(CCCC2=O)N1 (stereo not drawn)	-0.5
Cn1nc(-c2ccc(C(C)(C)C)cc2)[nH]c1=O	0.32
CN1CCN(Cc2c(O)ccc3c(=O)c(-c4ccccc4)c(C(F)(F)F)oc23)CC1	0.54
CCOc1ccc(N=c2ssc(SC)c2-c2ccccc2)cc1	-0.88
CCOC(=O)c1ccc(Oc2nc(N(C)C)nc(N(C)C)n2)cc1	1.7
SMILES	Dicer processing
Cc1ccc(-c2nc(/N=C/NOC(=O)c3ccc([N+](=O)[O-])cc3)sc2C)cc1Cl	3.56*
COc1ccc(O)c(C2=NN3C(C2)c2cccc(OC)c2OC3c2ccc(O)c(OC)c2)c1 (stereo not drawn)	0.94
O=C1CSC(=Nc2ccc(Cl)cc2)N1Cc1ccccc1Cl	0.48
CS(=O)(=O)N1CCC(Cc2ccccc2)CC1	-0.69
Oc1ccccc1Nc1nc(NCc2ccco2)c2ccccc2n1	3.11*
CCN(CC)c1ccc(Nc2nc(-c3sc(N)nc3C)cs2)cc1	-0.11
CC1CCN(Cc2c(O)ccc3ccccc23)CC1	1.65
CC(C)(C)NC(=O)c1nn2c(c1Cl)NC(c1ccco1)CC2C(F)(F)F (stereo not drawn)	3.18*
O=C1CC(c2cn(Cc3ccccc3)c3ccccc23)C(=O)N1c1ccc(O)cc1 (stereo not drawn)	5.56*
O=C1CC(N2CCN(c3ccccc3O)CC2)C(=O)N1c1ccccc1F (stereo not drawn)	2.29
O=C(CSc1nc2ccccc2nc1N1CCCC1)NCC1CCCO1 (stereo not drawn)	1.65
Cc1nc(-c2cccc(NS(=O)(=O)c3ccc4ccccc4c3)c2)cs1	4.53*
O=C(O)CC1(CC(=O)NCC(O)c2ccccc2)CCCC1 (stereo not drawn)	0.93
Cn1c(=O)c2c3nc4ccccc4cc3c(=O)n(-c3ccccc3)c2n(C)c1=O	-1.23
CCOCC(=O)Nc1cc(C)on1	3.14*
Cc1[nH]c2ccccc2c1C1(O)C(=O)N(CCc2ccccc2)c2ccc(Cl)cc21 (stereo not drawn)	1.49
CCNC(=O)Oc1noc2ccccc12	2.6
Cc1nnc(SCC(=O)Nc2ncc3c(n2)CC(c2ccco2)CC3=O)s1 (stereo not drawn)	2.79
O=C(CC(c1ccc(Cl)cc1)C1CCCCC1=O)c1ccccc1 (stereo not drawn)	-0.07
CCOC(=O)CCC(C#N)(c1cc(OC)c(OC)c(OC)c1)N1CCOCC1 (stereo not drawn)	0.45
ON=C(c1cccs1)c1cccs1	-0.66
N#C/C(=C\c1ccc(Cl)cc1Cl)C(=O)O	0.88
Cc1nn2c(c1-c1ccc(Cl)cc1)NC1=C(C(=O)CCC1)C2c1ccccc1 (stereo not drawn)	-0.02
CC1=C(C(=O)OCC2CCCO2)C(c2ccc(OCc3ccccc3)cc2)C2=C(CCCC2=O)N1 (stereo not drawn)	0.06
CC1(C)CC(=O)C2=C(C1)Nc1ccccc1S2	4.06*
SMILES	Dicer processing
S=C1NC2=C(CCc3ccccc32)C(c2ccc(Cl)cc2Cl)N1 (stereo not drawn)	-0.39
CCOC(=O)c1c(C)oc2ccc(O)c(CN(C)C)c12	4*
O=C(c1cccc(F)c1)N1CCN(C(=O)c2cc3n(n2)C(C(F)(F)F)CC(c2ccco2)N3)CC1 (stereo not drawn)	1.12
O=C(CCn1nnc(-c2cccc(Cl)c2Cl)n1)N/N=C/c1ccccc1Cl	3.19*
COc1ccc(O)c(C2=NN3C(C2)c2cccc(OC)c2OC3c2cccs2)c1 (stereo not drawn)	3.49*
CC(=O)CSc1nnc2c(n1)[nH]c1ccccc12	-0.79
CCCC(=O)N(c1ccc2oc(=O)sc2c1)S(=O)(=O)c1ccc(Cl)cc1	2.07
CSc1ccccc1NC(=O)C1CC(c2cccc(Br)c2)=NO1 (stereo not drawn)	-0.87
CC(=O)Nc1ccc([N+](=O)[O-])cc1C(F)(F)F	1.36
Cc1cc2nc(NC3=NCN(Cc4ccco4)CN3)nc(C)c2cc1C	2.98
CC1CC(C)(C)N(C(=O)Nc2cccc(Cl)c2)c2ccccc21 (stereo not drawn)	6.64*
CCNc1nc(C(=O)O)nc(N2CCOCC2)n1	2.76
C/C(=C\c1ccc(Br)s1)[N+](=O)[O-]	-0.22
CCOC(=O)c1ccc2c(c1)CC/C(=C\c1cccc(C(F)(F)F)c1)C2=O	-1.88
COc1ccc(CCN2C(=O)C(Oc3ccccc3C)C2c2ccc3c(c2)OCO3)cc1 (stereo not drawn)	1.84
CC(C)(C)OC(=O)NCc1n[nH]c(=S)n1C1CC1	-0.11
CN(C(=O)Cn1c(-c2nonc2N)nc2ccccc21)c1ccccc1	4.06*
COc1ccc(NS(=O)(=O)c2ccc(Br)cc2)cc1	2.27
O=C(O)[C@@H]1CSCN1C(=O)OCC1c2ccccc2-c2ccccc21	0.07
CC1C(C#N)=C(SCC(=O)c2ccc(Cl)cc2)NC2=C1C(=O)CC(C)(C)C2 (stereo not drawn)	0.96
O=C(c1ccc(Cl)c(Cl)c1)c1nccn1Cc1ccc(Cl)cc1	0.12
Cc1cc2n(n1)C(c1sccc1C)Nc1c(C)cccc1-2 (stereo not drawn)	0.5
CN(CCOC(=O)c1cc2ccccc2o1)C(C)(C)C	2.67
CC(C)(C)NC(=O)c1cc2n(n1)C(C(F)(F)F)CC(c1ccco1)N2 (stereo not drawn)	-0.06
N#CC(c1ccccc1)N(CCO)CCO (stereo not drawn)	2.57
SMILES	Dicer processing
COC(=O)C1=C(C)NC2=C(C(=O)CC(c3ccc4c(c3)OCO4)C2)C1c1ccc(Br)cc1 (stereo not drawn)	0.89
c1cc2c(cc1N=C1SCC3CCCCN13)OCO2 (stereo not drawn)	0.81
CCn1c(SCC(=O)c2c(C)[nH]c3ccccc23)nnc1-c1cccs1	0.56
N[C@@H](Cc1ccc(O)c(O)c1)C(=O)O	5.04
O=C(Nc1cccc(Cl)c1)N1CCN(c2nsc3ccccc23)CC1	-0.99
CCc1ccc(Cc2cn3cc(-c4ccccc4)nc3s2)cc1	-0.59
CSCCC(NC(=O)c1ccc(C(F)(F)F)cc1)c1nnc(SCc2ccccc2)n1C (stereo not drawn)	0.82
